Experimental data reported in PubChem BioAssay (NCATS).
Several values for one entry are separate records, joined by “and”; a condition that tells them apart may be missing. Equal entries are not always repeated. Inconclusive results are not listed. A call without a number means that no potency is given here. Activity calls are given as the source filed them. Calls follow the shape of the dose curve; as a rule, active = well fitted inhibition curve with a large enough effect; inconclusive = small, poorly fitted or top-dose-only effect; inactive = flat fitted curve, though single readings scatter.

Legend:
PC15 = assay: qHTS profiling for inhibitors of Plasmodium falciparum proliferation (AID 504749); settings: P. falciparum in erythrocytes, SYBR Green DNA, 72 h; series mostly up to 28.7 µM
Summary of the method: (§1)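 Each compound contacts P. falciparum-infected red blood cells for 72 h at 37 C; lysis buffer (Tris, EDTA, saponin, Triton X, SYBR Green I) is added and fluorescence measured next morning; values normalized to controls.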

PC26 = assay: as above; settings: P. falciparum in erythrocytes, SYBR Green DNA, 72 h; series mostly up to 28.7 µM
Summary of the method: as §1

PC49 = assay: as above; settings: P. falciparum in erythrocytes, SYBR Green DNA, 72 h; series mostly up to 28.7 µM
Summary of the method: as §1

SC27B = assay: as above; settings: P. falciparum in erythrocytes, SYBR Green DNA, 72 h; series mostly up to 28.7 µM
Summary of the method: as §1

TAB109 = assay: as above; settings: P. falciparum in erythrocytes, SYBR Green DNA, 72 h; series mostly up to 28.7 µM
Summary of the method: as §1

TAB113 = assay: as above; settings: P. falciparum in erythrocytes, SYBR Green DNA, 72 h; series mostly up to 28.7 µM
Summary of the method: as §1

TAB165 = assay: as above; settings: P. falciparum in erythrocytes, SYBR Green DNA, 72 h; series mostly up to 28.7 µM
Summary of the method: as §1

W2 = assay: as above; settings: P. falciparum in erythrocytes, SYBR Green DNA, 72 h; series mostly up to 28.7 µM
Summary of the method: as §1

CRL-7250 = normal cell line; assay: Cytotoxic Profiling of Annotated Libraries Using Quantitative High-Throughput Screening (AID 1296008); settings: Five cell lines viability, CellTiter-Glo ATP luminescence, 48-72 h; max response: hits give low values; also: potency is read from the fitted curve at half-maximal effect
Summary of the method: (§2)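 Cells exposed to compounds for 48 or 72 hr at 37 degrees Celsius. Viability read as ATP-coupled luminescence with CellTiter-Glo after 10 min at room temperature.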

HEK293 = assay: as above; settings: Five cell lines viability, CellTiter-Glo ATP luminescence, 48-72 h; max response: hits give low values
Summary of the method: as §2
Also: nearly all actives have a fitted effect of over 60% in size.

O=C1CCC(N2C(=O)c3ccccc3C2=O)C(=O)N1 (centres undefined)
Potency (PC15): inactive
Potency (PC26): inactive
Potency (PC49): inactive
Potency (SC27B): inactive
Potency (TAB109): inactive
Potency (TAB113): inactive
Potency (TAB165): inactive
Potency (W2): inactive
max response (CRL-7250): 1.53% (inactive)
outcome (CRL-7250): inactive
max response (HEK293): -7.21% (inactive)
outcome (HEK293): inactive

O=C(O)[C@@H](c1ccc(OCc2ccc3ccccc3n2)cc1)C1CCCC1
max response (CRL-7250): -8.88% (inactive)
max response (HEK293): -13% (inactive)

O=c1n(CCCN2CCN(c3cccc(Cl)c3)CC2)nc2ccccn12
Potency (PC15): inactive
Potency (PC26): inactive
Potency (PC49): inactive
Potency (SC27B): inactive
Potency (TAB109): inactive
Potency (TAB113): inactive
Potency (TAB165): inactive
Potency (W2): inactive
max response (CRL-7250): -10.4% (inactive)
outcome (CRL-7250): inactive
max response (HEK293): 2.07% (inactive) and 1.71% (inactive)

CCCS(=O)(=O)Nc1ccc(F)c(C(=O)c2c[nH]c3ncc(Cl)cc23)c1F
max response (CRL-7250): -1.21% (inactive)
Potency (HEK293): 14.8 µM (active)

O=c1[nH]c(-c2ccc(C(F)(F)F)cc2)nc2c1CSCC2
max response (CRL-7250): -16.3% (inactive)
max response (HEK293): 1.09% (inactive)

Cc1[nH]c(=O)c(C#N)cc1-c1ccc2nccn2c1
Potency (PC15): inactive
Potency (PC26): inactive
Potency (PC49): inactive
Potency (SC27B): inactive
Potency (TAB109): inactive
Potency (TAB113): inactive
Potency (TAB165): inactive
Potency (W2): inactive
max response (CRL-7250): 0.18% (inactive)
outcome (CRL-7250): inactive
max response (HEK293): 3.47% (inactive)

Cc1[nH]c(=O)c(C#N)cc1-c1ccncc1
Potency (PC15): inactive
Potency (PC26): inactive
Potency (PC49): inactive
Potency (SC27B): inactive
Potency (TAB109): inactive
Potency (TAB113): inactive
Potency (TAB165): inactive
Potency (W2): inactive
max response (CRL-7250): 1.86% (inactive) and -12.7% (inactive)
outcome (CRL-7250): inactive
max response (HEK293): -9.35% (inactive)
outcome (HEK293): inactive

COc1ccc(CC2=NN3C([C@@H](CCc4ccccc4)[C@@H](C)O)=NC(C)C3C(=O)N2)cc1OC (some centres undefined)
max response (CRL-7250): -0.833% (inactive)
max response (HEK293): -3.77% (inactive)
